Several values for one entry are separate records, joined by “and”; a condition that tells them apart may be missing. Equal entries are not always repeated. This is part of a sample that, as a whole, favours compounds with a hit. Of some 83,000 tested, about 20% had one in any assay.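 For each line, cells grew in 96-well plates with the test compound present at a single concentration for 48 hours.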 Activity calls are given as the source filed them.

Data on 40 compounds can be found in PubChem BioAssay (NCI).

The test has as its system HS 578T breast. The test is described as follows: NCI-60 one-dose screen, 48 h (100 = growth as untreated, 0 = no growth, -100 = all killed). The following applies: 10 µM unless noted. How it is done: Growth inhibition of the HS 578T human tumor cell line is measured as a screen for anti-cancer activity. Cells are grown in 96 well plates and exposed to the test compound for 48 hours. Compounds are tested at a single concentration, which is 10^-5 M for most compounds. The reported endpoint is percent growth (GI% or GIPRCNT), where numbers from 0 - 100% represent growth inhibition, and numbers from -100% - 0 represent cell death. For example, a value of 40 represents 60% growth inhibition. A value of 0 means no net growth occurred over the course of the experiment. A value of -40 indicates 40% of cells at the beginning of the experiment died by the end of the experiment. A value of -100 means all cells are dead at the end of the experiment.
NCI-60 Human Tumor Cell Lines Screen was performed using the standard one-dose NCI protocol, which is described in more detail at https://dtp.cancer.gov/discovery_development/nci-60/default.htm.
Compounds with GIPRCNT values below 10 were considered active. Activity score was based on GIPRCNT using the following formula: […]
Score is 0 for GIPRCNT values of 100 or above, 50 for GIPRCNT values of 0, and 100 for GIPRCNT values of -100.
As to `CCCCCCCCCCCCCCCCCCOP(=O)([O-])OC1CC[N+](C)(C)CC1`, the growth is 11.8% (inactive).

On to `CN(C)CCOc1ccc2c(c1)C(=O)/C(=C\c1ncc([N+](=O)[O-])n1C)C2`, for which the growth was 21.1% (inactive). Regarding `CC(=Nc1ccc(N(C)C)cc1)c1ccccc1`, the growth is 74.2% (inactive). Take `O=C1NC(=O)/C(=C/C=C/c2ccccc2)S1`: the growth is 93.3% (inactive).

As for `CC1OC2CC(=O)OC2C2=C1C(=O)c1c(O)cccc1C2=O` (stereo not given), the growth was 5.97% (active). Under `Cc1cc2nc(CS)[nH]c2cc1C` stands 103% (inactive). Take `CN(C)c1ccc(N=Nc2cccc3ccccc23)cc1`: the growth is 95% (inactive). Under `O=C1c2cccnc2-c2nccc3c2c1nc1cc(Br)ccc13` stands -74% (active) and -32.9% (active); under `COc1ccccc1/C=C\C(=O)c1ccccc1`, 86% (inactive). Take `O=C(O)c1ccc2c3c(ncnc13)-c1ccccc1C2=O`: the growth is 5.48% (active).

On to `CCC(=O)Sc1ccccc1C(=O)Nc1ccc(Cl)cc1`, for which the growth is 54.5% (inactive).

With `CCOC(=O)c1c(C)[nH]c(CO)c1C`, the growth was 109% (inactive). Then `O[C@H]1[C@H]2c3cc4c(cc3CN3CCC(=C[C@@H]1O)[C@H]23)OCO4`, with 42.7% (inactive); and `O=C(Nc1cccc(Br)c1)Oc1ccc(Cl)c2cccnc12`, with 50.9% [100 µM] (inactive); and `S=C(N/N=C/c1ccccn1)Nc1ccccn1`, with 97.4% (inactive). Under `O=C1N[C@H]2[C@H](CS[C@H]2CCCCC(=O)N(CCP(c2ccccc2)c2ccccc2)CCP(c2ccccc2)c2ccccc2)N1` stands 84.4% (inactive). Then `O=C1c2ccccc2C(=O)N1c1ccccc1`, with 119% (inactive); and `C1=C(c2ccccc2)C(c2ccc(OCCN3CCCCC3)cc2)Oc2ccccc21` (stereo not given), with 75.6% (inactive); and `NC(=O)/C=C/C(=O)c1c(Cl)cccc1Cl`, with -7.11% (active). As for `O=C(/C=C/c1cccc(Cl)c1)c1ccccc1`, the growth was 108% (inactive) and 107% (inactive). As to `Nc1nc(N)c2nc(CNc3ccc(C(=O)NC(CCC(=O)O)C(=O)O)cc3)cnc2n1` (stereo not given), the growth is 90.5% (inactive).

For the compound `CC(C)(C)CC(C)(C)c1ccc(OCCSC(=N)N)cc1`, the growth was 91.4% (inactive). For `CCOc1ccc(-c2nc3ccc(-c4nc5ccc(N6CCN(C)CC6)cc5[nH]4)cc3[nH]2)cc1`, the growth was -58.3% (active). Then `CC1=CC(O)C2CC1C2(C)C` (stereo not given), with 97.5% (inactive) and 106% (inactive); and `O=C1c2ccccc2C(=O)c2sc(Nc3cccc(Cl)c3)nc21`, with -8.09% (active); and `N#CC1C(=O)SC2c3ccccc3C(=O)c3ccccc3C12` (stereo not given), with 96.2% (inactive). Then `Cn1c2ccccc2c2nnc(N/N=C/c3ccccn3)nc21`, with 53.7% (inactive); and `Oc1c(Cl)cc(Cl)c2cccnc12`, with 72.9% (inactive) and 52% (inactive); and `COc1cc(NS(C)(=O)=O)ccc1Nc1c2ccccc2nc2ccccc12`, with -6.75% [2.5 µM] (active). Under `O=Nc1ccccc1N=O` stands 84.2% (inactive).

Consider `O=C1C=CC(=O)N1C1c2ccccc2-c2ccccc21`, for which the growth was 102% (inactive). Then `Cc1cc(N)c2ccccc2[n+]1CCCCCCCCCC[n+]1c(C)cc(N)c2ccccc21`, with 34.7% (inactive); and `Cc1ccc2nc(-[n+]3cc4ccccc4cc3C)ccc2c1`, with 67.3% (inactive). Under `Cc1ccnc(NC(c2ccccc2)c2ccc3cccnc3c2O)c1` (stereo not given) stands 66.9% (inactive); under `N#CSCc1ccc(CSC#N)c(Cl)c1`, 94.1% (inactive).

`CCC1OC(OC)C=CC1=O` (stereo not given): the growth is 96.9% (inactive). Then `CNc1ccc(N)cc1`, with 109% (inactive). With `Cc1ccc(C(=Nc2ccccc2)N=P(c2ccccc2)(c2ccccc2)c2ccccc2)cc1`, the growth was -45.8% (active). Then `CCOC(=O)/C=C/c1ccc([N+](=O)[O-])o1`, with 98.1% (inactive); and `Cc1ccc(NS(=O)(=O)c2ccc(C)cc2)cc1`, with 98.9% (inactive) and 111% (inactive).
